Several values for one entry are separate records, joined by “and”; a condition that tells them apart may be missing. Equal entries are not always repeated. Activity calls are given as the source filed them.
What was measured:
Albumin (Bos taurus) = Albumin (Bos taurus) (UniProt P02769); test: bovine serum albumin binders on microarray, profiling panel, artefact control for SMM control protein annotation, biochemical, small-molecule microarray, Alexa647 label, 635/667 nm fluorescence (AID 1118); details: BSA-A647 binding, fluorescence 635 nm, higher = more signal;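 further: score merges 667 nm emission intensity and signal-to-noise per printed compound spot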
[1] = small-molecule microarray binders of probe aXIP, primary screen, biochemical, NeuroSMM set, 635/667 nm fluorescence (AID 1119); details: higher = more signal, called active from +8 up or from −8 down;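 further: probe is the protein aXip251-270 applied at 1 µg/mL to compound-printed slides; binding of probe to printed compounds measured as 667 nm fluorescence plus signal to noise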
[2] = small-molecule binders of probe aNOTCH3, primary screen, biochemical, small-molecule microarray, 635/667 nm fluorescence (AID 1120); details: higher = more signal;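 further: probe is a biotin-tagged antibody raised against NOTCH3 rather than NOTCH3 protein; score merges spot fluorescence near 667 nm with spot signal to noise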
[3] = small-molecule binders of probe aNOTCH2, primary screen, biochemical, small-molecule microarray, 635/667 nm fluorescence (AID 1121); details: higher = more signal;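 further: score merges feature fluorescence read at 667 nm with its signal to noise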
[4] = biological target: Carbonic anhydrase 2 (Homo sapiens) (UniProt P00918); test: CAII small-molecule binders, profiling panel, biochemical, small-molecule microarray, Alexa647-labelled CAII (AID 1122); details: CAII-A647 binding fluorescence, higher = more signal
[5] = COS7 lysate on small-molecule microarray, probe aHis, 635 nm (AID 1123); details: COS7 cell lysate, fluorescence, higher = more signal;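 further: z-score combines 667nm fluorescence intensity with signal-to-noise per printed compound spot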
[6] = compound binding in COS7 lysate, probe aLAP1, primary screen, cell lysate, small-molecule microarray (AID 1124); details: probe aLAP1, fluorescence, higher = more signal;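 further: lysate comes from COS7 cells expressing LAP1 and is applied at 0.3 µg/mL; score merges spot fluorescence near 667 nm with signal-to-noise over triplicate slides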
Sam68 (KHDRBS1) = test: Sam68 small-molecule binders, primary screen, biochemical, small-molecule microarray, 635 nm fluorescence (AID 1125); details: small-molecule microarray binding, higher = more signal;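 further: score merges 667 nm channel intensity with signal to noise over triplicate slides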
[7] = test system: Chordin-like protein 2 (CHRDL2); test: CHRDL2 small-molecule binders, primary screen, biochemical, small-molecule microarray, 635 nm fluorescence (AID 1126); details: small-molecule microarray binding, fluorescence 635 nm; higher = more signal;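 further: printed compound slides probed with Chrdl2 protein at 4 µg/mL for 1 h at 4 C; score merges 667 nm emission intensity with signal to noise over three replicate slides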
[8] = biological target: Concanavalin-A (Canavalia ensiformis) (UniProt P02866); test: ConA small-molecule binders, primary screen, artefact control for SMM control protein annotation, biochemical, small-molecule microarray, Alexa647 label, 635 nm (AID 1127); details: ConA-A647 binding fluorescence, higher = more signal;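 further: z combines 667 nm emission intensity with signal-to-noise across three replicate slides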
Concanavalin-A (Canavalia ensiformis), sequence (P02866 whole entry, looked up): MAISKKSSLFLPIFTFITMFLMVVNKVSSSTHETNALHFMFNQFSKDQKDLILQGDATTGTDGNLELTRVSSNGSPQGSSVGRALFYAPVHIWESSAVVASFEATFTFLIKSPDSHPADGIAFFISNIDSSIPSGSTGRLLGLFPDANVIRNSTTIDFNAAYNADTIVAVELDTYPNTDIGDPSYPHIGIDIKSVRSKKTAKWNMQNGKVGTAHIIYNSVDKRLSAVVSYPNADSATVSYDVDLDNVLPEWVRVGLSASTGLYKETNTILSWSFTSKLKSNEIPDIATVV

Albumin (Bos taurus), sequence (P02769 whole entry, looked up): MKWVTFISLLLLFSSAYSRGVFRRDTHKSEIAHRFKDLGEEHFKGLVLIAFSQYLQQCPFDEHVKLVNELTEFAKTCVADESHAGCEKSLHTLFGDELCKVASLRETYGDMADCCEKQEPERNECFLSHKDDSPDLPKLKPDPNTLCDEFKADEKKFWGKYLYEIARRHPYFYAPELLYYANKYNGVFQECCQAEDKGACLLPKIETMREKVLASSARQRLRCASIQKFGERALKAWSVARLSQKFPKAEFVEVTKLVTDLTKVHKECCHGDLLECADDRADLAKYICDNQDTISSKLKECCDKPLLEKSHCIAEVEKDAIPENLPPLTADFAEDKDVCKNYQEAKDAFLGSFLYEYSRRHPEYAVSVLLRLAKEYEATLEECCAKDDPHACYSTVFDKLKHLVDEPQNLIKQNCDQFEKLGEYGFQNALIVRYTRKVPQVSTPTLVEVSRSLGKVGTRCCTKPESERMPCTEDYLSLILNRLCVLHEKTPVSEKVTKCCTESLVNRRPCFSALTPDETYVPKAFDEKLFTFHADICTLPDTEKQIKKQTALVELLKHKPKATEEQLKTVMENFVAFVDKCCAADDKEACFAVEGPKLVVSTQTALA

Row | Compound | composite z-score (Albumin (Bos taurus)) | composite Z-score [1] | composite z-score [2] | composite z-score [3] | composite z-score [4] | composite z-score [5] | composite z-score [6] | composite z-score (Sam68 (KHDRBS1)) | composite z-score [7] | composite z-score [8]
1 | C[N+](C)(C)CCCCCCNC(=O)[C@@H]1C[C@@H]2C(=O)N[C@@H](CCCC[N+](C)(C)C)C(=O)N2[C@@H]1c1ccc(O)cc1 | -0.595 and 0.0621 | 0.722 (inactive) and 0.318 (inactive) | -0.0918 and 0.0016 | -0.164 and -0.147 | 0.747 and 0.82 | -0.251 and 0.233 | 0.774 and 0.322 | -0.351 and 0.428 | 0.952 and 0.671 | 0.197 and 0.299
2 | COC(=O)[C@@]1(Cc2ccc(OC)cc2)[C@H]2c3cc(C(=O)N(C)C)n(Cc4ccc(O)c(OC)c4)c3C[C@H]2CN1C(=O)c1ccccc1 | 1.03 and 0.843 | -0.0164 (inactive) and -0.483 (inactive) | 0.359 and 0.68 | 0.357 and 0.124 | 0.893 and 0.406 | 1.81 and 2.81 | 1.17 and 0.341 | 0.725 and 1.22 | -1.12 and -0.44 | 0.311 and 0.836
3 | C=C[C@H](OC)[C@@H](O)c1ccc(OCCO)cc1 | -1.69 and -0.599 | 0.459 (inactive) and -0.239 (inactive) | -0.437 and -0.465 | -0.248 and -0.242 | 0.934 and 0.835 | -0.358 and -0.494 | 0.581 and -0.234 | -0.924 and -0.595 | -2.3 and -0.674 | -2.17 and -0.715
4 | C[C@@H]1CN2[C@@H](CC[C@@H](C)[C@@H]2c2ccc(Br)cc2)C(=O)O1 | -0.66 and 0.877 | -0.139 (inactive) and 0.204 (inactive) | 0.0357 and -0.0363 | -0.0515 and -0.221 | -0.366 and -0.303 | -0.513 and 0.437 | 0.39 and 0.146 | -1.57 and 0.0639 | 0.261 and 0.559 | -0.0782 and -0.252
5 | C=C[C@H](C)[C@H](O)c1ccc(O)c2ccccc12 | -0.401 and 0.473 | 0.0296 (inactive) and -0.906 (inactive) | -0.36 and -0.229 | -0.109 and -0.114 | 0.137 and 0.349 | -0.0769 and 0.283 | -0.055 and -0.15 | -0.512 and -0.791 | -0.14 and -0.152 | -1.05 and -0.559
6 | C[C@@H]1CC[C@H]2C(=O)NC[C@@H](O)CN2[C@H]1c1ccc(Br)cc1 | 0.446 and -0.624 | -0.312 (inactive) and 0.171 (inactive) | -0.0598 and -0.207 | -0.14 and -0.046 | 0.702 and -0.138 | 0.703 and 0.229 | -0.172 and -0.0957 | -0.46 and 0.119 | -0.119 and 0.127 | 0.407 and -0.416
7 | CO[C@H]1COC(=O)CC=C[C@@H](C)COC(=O)[C@H](CCSC)NC(=O)CC=C[C@@H]1C | -1.57 and -1.06 | 2.77 (inactive) and 1.61 (inactive) | 0.0311 and -0.0043 | -0.0942 and -0.0241 | -0.407 and -0.489 | -0.335 and -0.552 | 0.383 and -1.41 | 0.982 and 1.31 | 1.54 and 1.65 | -0.773 and -2.15
8 | O=C1NC(=O)C2C1C=CC(C(O)c1ccc([N+](=O)[O-])cc1)N2Nc1ccc(Cl)cc1Cl (stereo not given) | 0.933 and 0.732 | -0.35 (inactive) and -0.195 (inactive) | 0.0597 and 0.133 | 0.0454 and 0.153 | 0.483 and 0.751 | 2.95 and 2.03 | 0.673 and 1.28 | 0.415 and 0.584 | -0.532 and -0.0926 | 0.738 and 0.461
9 | CCOC(=O)c1ccc(NC(=O)O[C@H]2[C@H](OC(=O)Nc3ccccc3)[C@@H](OC(=O)Nc3ccccc3)[C@@H](OC)O[C@@H]2CO)cc1 | 0.905 and 0.893 | 1.09 (inactive) and 0.682 (inactive) | 0.228 and 0.318 | 0.0149 and -0.0131 | 0.527 and 0.688 | 2.63 and 1.91 | 0.336 and 0.278 | 1.31 | -0.193 and -0.279 | 1.23 and 1.17
10 | COC(=O)[C@@]1(Cc2ccc(F)cc2)[C@H]2c3cc(C(=O)N4CCCC4)n(Cc4c(CO)[nH]cc(C)c4=O)c3C[C@H]2CN1C(=O)c1ccccc1 | 1.07 and 0.247 | 0.418 (inactive) and 0.724 (inactive) | 1.28 and 0.355 | 0.908 and 0.11 | 0.439 and 0.769 | 2.88 and 2.95 | 0.614 and 0.478 | -0.201 and 0.623 | -0.114 and -0.367 | 0.196 and 0.0402
11 | C=CC[C@H](O)c1ccc(OCCO)cc1 | 0.787 and -0.0212 | -0.745 (inactive) and 0.156 (inactive) | -0.382 and -0.319 | -0.169 and -0.296 | 0.725 and 0.843 | -0.263 and -1.45 | -0.22 and -0.782 | -0.769 and -2.69 | -0.978 and 0.193 | -1.3 and -1.2
12 | C=C[C@@H](OC)[C@H](O)c1ccc(O)c(F)c1 | -0.131 and 0.529 | 1.31 (inactive) and -0.643 (inactive) | -0.502 and -0.544 | -0.266 and -0.254 | 0.881 and -0.182 | -0.385 and -0.626 | 1.24 and -1.16 | -0.697 and -1.48 | -0.952 and -0.984 | -0.904 and -1.04
13 | CCCNC(=O)OC[C@H]1O[C@H](CCON=C(C)CCC(=O)OC[C@H]2O[C@H](C#Cc3ccccc3)C=C[C@@H]2Oc2ccc(C)cc2)C=C[C@@H]1Oc1ccc(OC)cc1 | -0.22 | 0.212 (inactive) | -0.158 | -0.141 | -0.29 | -0.324 | -0.141 | -1.22 | -0.288 | 0.154
14 | CCCCCN1CC=CC23O[C@@H]4C=CCCOC(=O)C4[C@H]2C(=O)N(C(C)CO)[C@@H]3C1=O (stereo not given in full) | 0.345 and -0.098 | -0.0812 (inactive) and -0.45 (inactive) | -0.536 and -0.0416 | -0.475 and -0.181 | 0.792 and 0.844 | 0.654 and 1.55 | 0.114 and 0.885 | 0.656 and 0.708 | -0.397 and -0.845 | -0.0729 and 0.147
15 | CC(CO)N1C(=O)[C@@H]2C3C(=O)OCCC=C[C@H]3OC23C=CCN(c2ccc4ccccc4c2)C(=O)[C@@H]13 (stereo not given in full) | -0.452 and 0.947 | -0.862 (inactive) and 0.322 (inactive) | -0.1 and -0.498 | -0.14 and -0.299 | 0.838 and 0.84 | 0.506 and 0.368 | 0.697 and 0.476 | 0.31 and -0.264 | -0.937 and -1.09 | 0.0026 and -0.279
16 | CCOC(=O)NN=C1C[C@@H](O)[C@@H](O)[C@@H]2[C@@H]3C(=O)N(Cc4ccccc4)C(=O)[C@@H]3CC[C@@H]12 | -0.0904 | 0.182 (inactive) | -0.166 | -0.135 | -0.0916 | -0.381 | 0.0195 | 0.254 | 0.772 | 0.42

— PubChem BioAssay
